Data published in PubChem BioAssay (Tox21).
Inconclusive results are not listed. Calls of active or inactive are those of the source. Unless noted, the call rests on the fitted dose curve; in most records, active means well fitted curve in the direction sought with a large enough effect in the repeat runs; inconclusive means weak or mixed curves; inactive means no such curve, though single readings can be large; an effect the other way counts as inactive or inconclusive.

What was measured:
[1] = qHTS assay to identify aromatase inhibitors - cell viability counter screen (AID 743084);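 further: cells stimulated with testosterone during compound exposure; nearly all actives have a fitted effect of over 55% in size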
[2] = target: Aryl hydrocarbon receptor (Homo sapiens) (UniProt P35869); assay: qHTS assay to identify small molecule that activate the aryl hydrocarbon receptor (AhR) signaling pathway (AID 743085); further: nearly all actives have a fitted effect of over 15% in size; further: potency means the concentration at half of the fitted maximal effect;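 on activation: HG2L7.5c1 human HepG2 liver cells with stably integrated DRE-driven firefly reporter; series mostly up to about 70 µM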
Chain of Aryl hydrocarbon receptor (Homo sapiens) (P35869 whole entry, looked up): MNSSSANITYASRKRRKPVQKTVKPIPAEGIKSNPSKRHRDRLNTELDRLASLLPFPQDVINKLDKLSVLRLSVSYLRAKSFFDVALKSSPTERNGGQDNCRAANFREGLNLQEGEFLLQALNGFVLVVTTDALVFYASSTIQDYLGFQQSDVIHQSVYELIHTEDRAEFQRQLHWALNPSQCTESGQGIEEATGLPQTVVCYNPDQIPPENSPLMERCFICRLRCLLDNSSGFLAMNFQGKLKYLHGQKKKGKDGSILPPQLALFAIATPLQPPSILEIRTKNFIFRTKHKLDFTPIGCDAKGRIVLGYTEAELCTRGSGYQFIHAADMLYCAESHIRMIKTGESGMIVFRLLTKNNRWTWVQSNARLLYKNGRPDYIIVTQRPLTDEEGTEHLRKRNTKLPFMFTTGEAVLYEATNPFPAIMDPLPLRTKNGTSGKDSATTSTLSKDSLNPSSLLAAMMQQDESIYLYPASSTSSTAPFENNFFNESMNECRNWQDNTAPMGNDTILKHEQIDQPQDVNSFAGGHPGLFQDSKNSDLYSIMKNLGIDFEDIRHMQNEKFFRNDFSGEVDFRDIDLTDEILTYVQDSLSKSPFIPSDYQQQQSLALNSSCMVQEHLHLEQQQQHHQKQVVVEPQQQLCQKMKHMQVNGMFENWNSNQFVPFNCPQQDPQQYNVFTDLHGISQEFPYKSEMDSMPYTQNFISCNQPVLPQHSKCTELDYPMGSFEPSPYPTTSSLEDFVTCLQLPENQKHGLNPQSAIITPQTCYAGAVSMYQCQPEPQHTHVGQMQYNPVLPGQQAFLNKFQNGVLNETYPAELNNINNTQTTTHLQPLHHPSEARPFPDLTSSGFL
Procedure, shortened: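 Compounds were tested in HepG2 hepatocellular carcinoma cells harbouring a stably integrated luciferase gene under control of 20 DREs. Increased reporter signal after 24 h treatment at 37C was taken as AhR activation.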

[3] = qHTS assay to identify small molecule that activate the aryl hydrocarbon receptor (AhR) signaling pathway - cell viability counter screen (AID 743086);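 further: HepG2 liver cells carrying the AhR DRE luciferase reporter; series mostly up to about 70 µM; nearly all actives have a fitted effect of over 45% in size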
Procedure, shortened: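 Cytotoxicity counter screen: CellTiter-Fluor signal (30 min, 37 C) in 4000 HepG2 cells/well carrying the DRE-luciferase reporter, following 24 h compound exposure at 37 C.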

[4] = target: Peroxisome proliferator-activated receptor gamma (Homo sapiens) (UniProt P37231); assay: qHTS assay to identify small molecule agonists of the peroxisome proliferator-activated receptor gamma (PPARg) signaling pathway (AID 743094; active means well fitted activation curve with a large enough effect in the signal ratio in the repeat runs, not every such curve was filed as active; the % refers to the signal ratio)
Chain of Peroxisome proliferator-activated receptor gamma (Homo sapiens) (P37231 whole entry, looked up): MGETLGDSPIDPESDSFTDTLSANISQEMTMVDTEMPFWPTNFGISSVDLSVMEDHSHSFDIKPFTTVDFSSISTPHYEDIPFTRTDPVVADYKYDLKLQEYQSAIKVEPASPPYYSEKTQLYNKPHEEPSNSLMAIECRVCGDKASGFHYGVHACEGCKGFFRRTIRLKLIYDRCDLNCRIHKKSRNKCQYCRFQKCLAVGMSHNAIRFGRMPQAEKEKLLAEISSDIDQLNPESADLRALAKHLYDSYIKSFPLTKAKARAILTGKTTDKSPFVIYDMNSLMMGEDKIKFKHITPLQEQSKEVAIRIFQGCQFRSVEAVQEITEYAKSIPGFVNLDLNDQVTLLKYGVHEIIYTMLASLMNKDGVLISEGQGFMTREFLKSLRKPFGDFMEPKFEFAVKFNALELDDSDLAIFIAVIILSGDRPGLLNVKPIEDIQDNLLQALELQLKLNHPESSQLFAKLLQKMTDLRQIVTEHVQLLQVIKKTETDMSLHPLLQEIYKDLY
Procedure, shortened: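 Beta-lactamase FRET fluorescence was the read-out after a 1 h room-temperature substrate step, following 17 h compound treatment at 37C of HEK293H cells expressing a UAS-driven bla reporter responsive to PPARg.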

[5] = qHTS assay to identify small molecule antagonists of the peroxisome proliferator-activated receptor gamma (PPARg) signaling pathway - cell viability counter screen (AID 743194); conditions: Potency: co-treated with 50 nM rosiglitazone; further: nearly all actives have a fitted effect of over 55% in size
Procedure, shortened: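 Viability was measured as CellTiter-Glo luminescence in GeneBLAzer PPARg UAS-bla HEK293H cells. These cells had been exposed 17 h at 37 C to compounds together with rosiglitazone at 50 nM final, with the beta-lactamase readout taken in the same wells.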

[6] = qHTS assay for small molecule agonists of the antioxidant response element (ARE) signaling pathway (AID 743202; active means well fitted activation curve with a large enough effect in the signal ratio in the repeat runs, not every such curve was filed as active; the % refers to the signal ratio)
Procedure, shortened: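 An ARE-responsive beta-lactamase gene stably integrated in HepG2 cells serves as reporter. After 5 h plating and 16 h compound incubation at 37 C, fluorescence of the B/G FRET substrate was measured.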

[7] = qHTS assay for small molecule agonists of the antioxidant response element (ARE) signaling pathway - cell viability counter screen (AID 743203; calls by dose curve; further: nearly all actives have a fitted effect of over 55% in size)
Procedure, shortened: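 HepG2 cells carrying ARE-driven beta-lactamase; 2,000 cells/well; 5 hrs plating; compound pinned from DMSO; 16 hrs 37C/5% CO2; CellTiter-Glo added; 30 min RT; luminescence.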

[8] = qHTS assay for small molecule activators of the heat shock response signaling pathway - cell viability counter screen (AID 743209); further: nearly all actives have a fitted effect of over 50% in size
Procedure, shortened: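 Luminescence from CellTiter-Glo, added after the beta-lactamase FRET read, gave the viability signal. Cells were HSE-bla HeLa treated with DMSO-dissolved compounds for 5 h at 37 C following overnight plating.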

[9] = qHTS assay for small molecule activators of the heat shock response signaling pathway (AID 743210; active means well fitted activation curve with a large enough effect in the signal ratio in the repeat runs, with a control signal flat, not every such curve was filed as active; the % refers to the signal ratio;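 further: HeLa cells with beta-lactamase reporter driven by heat shock elements; series mostly up to about 63 µM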)
Procedure, shortened: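 In HSE-bla HeLa cells, 5 h compound incubation (37 C) precedes addition of LiveBLAzer B/G substrate; after 2.5 h at room temperature, fluorescence intensity indicates reporter induction.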

[10] = qHTS assay to identify small molecule agonists of the peroxisome proliferator-activated receptor delta (PPARd) signaling pathway - cell viability counter screen (AID 743211); further: nearly all actives have a fitted effect of over 55% in size
Procedure, shortened: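 Counter screen for cytotoxicity run in parallel with the PPARd reporter screen. Beta-lactamase reporter HEK293H cells exposed to compounds 17 h; ATP-based CellTiter-Glo luminescence quantified viability.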

[11] = target: Bile acid receptor (Homo sapiens) (UniProt Q96RI1); assay: qHTS assay to identify small molecule antagonists of the farnesoid-X-receptor (FXR) signaling pathway (AID 743217; active means well fitted inhibition curve with a large enough effect in the signal ratio in the repeat runs, not every such curve was filed as active; the % refers to the signal ratio)
Chain of Bile acid receptor (Homo sapiens) (Q96RI1 whole entry, looked up): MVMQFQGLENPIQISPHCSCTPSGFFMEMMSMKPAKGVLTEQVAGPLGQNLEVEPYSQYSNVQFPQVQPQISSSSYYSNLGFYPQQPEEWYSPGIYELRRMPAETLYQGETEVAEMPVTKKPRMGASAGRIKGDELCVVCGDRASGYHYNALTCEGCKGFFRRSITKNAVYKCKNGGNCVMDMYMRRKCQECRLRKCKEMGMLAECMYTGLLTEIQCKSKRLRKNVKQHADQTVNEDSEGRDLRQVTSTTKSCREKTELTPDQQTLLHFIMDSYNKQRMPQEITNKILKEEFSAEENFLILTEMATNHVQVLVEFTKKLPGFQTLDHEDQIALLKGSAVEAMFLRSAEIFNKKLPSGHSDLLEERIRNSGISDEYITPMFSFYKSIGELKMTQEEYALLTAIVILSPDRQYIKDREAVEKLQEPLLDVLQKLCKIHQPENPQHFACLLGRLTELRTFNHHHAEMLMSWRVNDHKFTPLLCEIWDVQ
Procedure, shortened: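 HEK 293T FXR-UAS-bla, 5000 cells/well; compound + CDCA 50 uM final; 16 h, 37 °C; B/G FRET substrate 2 h RT; fluorescence.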

[12] = qHTS assay to identify small molecule agonists of the farnesoid-X-receptor (FXR) signaling pathway - cell viability counter screen (AID 743218); further: nearly all actives have a fitted effect of over 45% in size
Procedure, shortened: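 HEK 293T FXR-bla cells; 5 h pre-incubation, 16 h compound exposure at 37 C; LiveBLAzer substrate 2 h RT, then CellTiter-Glo 30 min RT, luminescence.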

[13] = target: Bile acid receptor (Homo sapiens) (UniProt Q96RI1); assay: qHTS assay to identify small molecule agonists of the farnesoid-X-receptor (FXR) signaling pathway (AID 743220; active means well fitted activation curve with a large enough effect in the signal ratio in the repeat runs, not every such curve was filed as active; the % refers to the signal ratio)
Procedure, shortened: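 Beta-lactamase reporter under UAS control in GeneBLAzer FXR HEK 293T cells (5000/well) measured with LiveBLAzer FRET substrate after 2 h at room temperature. Compound exposure lasted 16 h at 37C.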

[14] = qHTS assay to identify small molecule antagonists of the farnesoid-X-receptor (FXR) signaling pathway - cell viability counter screen (AID 743221; active means well fitted cell-killing curve with a large enough effect in the repeat runs, not every such curve was filed as active; further: nearly all actives have a fitted effect of over 50% in size)
Procedure, shortened: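 Multiplexed counter screen: viability of FXR-bla HEK 293T cells under agonist stimulation by chenodeoxycholic acid (50 uM, final) and test compound for 16 h at 37 C, measured by CellTiter-Glo luminescence in the reporter wells.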

[15] = target: Peroxisome proliferator-activated receptor delta (Homo sapiens) (UniProt Q03181); assay: qHTS assay to identify small molecule agonists of the peroxisome proliferator-activated receptor delta (PPARd) signaling pathway (AID 743212; calls by dose curve)
Chain of Peroxisome proliferator-activated receptor delta (Homo sapiens) (Q03181 whole entry, looked up): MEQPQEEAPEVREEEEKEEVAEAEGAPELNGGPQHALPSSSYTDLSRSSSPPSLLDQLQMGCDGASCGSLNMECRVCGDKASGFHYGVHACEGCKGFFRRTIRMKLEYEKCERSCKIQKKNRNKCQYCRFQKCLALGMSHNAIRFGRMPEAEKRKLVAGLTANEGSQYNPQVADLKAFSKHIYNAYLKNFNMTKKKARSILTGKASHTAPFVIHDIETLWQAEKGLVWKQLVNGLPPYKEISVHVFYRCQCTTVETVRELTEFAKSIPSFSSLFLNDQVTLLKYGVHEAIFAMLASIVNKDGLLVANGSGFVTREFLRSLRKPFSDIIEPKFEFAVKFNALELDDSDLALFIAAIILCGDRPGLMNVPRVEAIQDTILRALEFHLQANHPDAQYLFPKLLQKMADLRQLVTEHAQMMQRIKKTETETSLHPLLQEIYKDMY
Procedure, shortened: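 HEK293H UAS-bla reporter cells, human PPARd system; compounds delivered in DMSO after 5 h plating, then at 37 C. Beta-lactamase FRET read, 2 h RT substrate step.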

[16] = target: Peroxisome proliferator-activated receptor delta (Homo sapiens) (UniProt Q03181); assay: qHTS assay to identify small molecule antagonists of the peroxisome proliferator-activated receptor delta (PPARd) signaling pathway (AID 743215; active means well fitted inhibition curve with a large enough effect in the signal ratio in the repeat runs, not every such curve was filed as active; the % refers to the signal ratio;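 further: cells stimulated with agonist L165041 at 300 nM final during compound exposure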; further: potency means the concentration at half of the fitted maximal effect)
Procedure, shortened: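 Read-out is beta-lactamase FRET fluorescence, measured 2 h after substrate addition at room temperature. Beforehand, UAS-bla HEK293H cells carrying the PPARd reporter were exposed to compounds with L165041 at 300 nM final for 17 h at 37 C.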

[17] = target: Vitamin D3 receptor (Homo sapiens) (UniProt P11473); assay: qHTS assay to identify small molecule agonists of the vitamin D receptor (VDR) signaling pathway (AID 743222; calls by dose curve)
Chain of Vitamin D3 receptor (Homo sapiens) (P11473 whole entry, looked up): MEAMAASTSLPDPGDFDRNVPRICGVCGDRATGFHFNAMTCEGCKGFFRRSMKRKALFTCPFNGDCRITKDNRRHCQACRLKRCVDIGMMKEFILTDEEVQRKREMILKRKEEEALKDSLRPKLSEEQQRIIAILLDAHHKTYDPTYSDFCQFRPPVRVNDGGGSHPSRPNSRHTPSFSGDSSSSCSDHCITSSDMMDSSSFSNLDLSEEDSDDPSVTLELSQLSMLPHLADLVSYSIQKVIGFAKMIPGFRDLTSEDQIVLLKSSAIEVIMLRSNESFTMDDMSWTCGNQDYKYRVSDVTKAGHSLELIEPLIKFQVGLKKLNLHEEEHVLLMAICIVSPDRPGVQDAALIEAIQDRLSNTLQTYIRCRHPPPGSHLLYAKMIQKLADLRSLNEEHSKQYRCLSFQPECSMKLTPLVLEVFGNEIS
Procedure, shortened: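 VDR-bla cells, 2,000/well; 4 h preincubation 37C; cpd (DMSO) 16 h; LiveBLAzer B/G substrate 2 h RT; fluorescence intensity read.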

[18] = target: Vitamin D3 receptor (Homo sapiens) (UniProt P11473); assay: qHTS assay to identify small molecule antagonists of the vitamin D receptor (VDR) signaling pathway (AID 743223; active means well fitted inhibition curve with a large enough effect in the signal ratio in the repeat runs, not every such curve was filed as active; the % refers to the signal ratio)
Procedure, shortened: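 Cells carrying a VDR-driven beta-lactamase reporter (VDR-bla) were co-treated with compound and 3 nM final 1alpha,25-dihydroxyvitamin D3 for 16 h at 37C; reporter activity was measured as FRET substrate fluorescence after 2 h at room temperature.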

[19] = qHTS assay to identify small molecule antagonists of the peroxisome proliferator-activated receptor delta (PPARd) signaling pathway - cell viability counter screen (AID 743213); further: nearly all actives have a fitted effect of over 50% in size
Procedure, shortened: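 Same-well viability: cells pre-incubated 5 h, dosed with compound plus 300 nM L165041, kept 17 h at 37 C, FRET substrate 2 h RT, then CellTiter-Glo 30 min RT and luminescence.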

[20] = target: Peroxisome proliferator-activated receptor gamma (Homo sapiens) (UniProt P37231); assay: qHTS assay to identify small molecule antagonists of the peroxisome proliferator-activated receptor gamma (PPARg) signaling pathway (AID 743191; calls by dose curve; further: series mostly up to about 63 µM; nearly all actives have a fitted effect of over 30% in size)
Procedure, shortened: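 Beta-lactamase reporter under UAS control in HEK293H PPARg-bla cells; compound treatment 17 h at 37C. Read-out: fluorescence intensity after 1 h room-temperature incubation with LiveBLAzer B/G FRET substrate.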

Measured: Potency
On the % scale 0 is the no-effect control and ±100 the full control effect.

CCCN1CCC[C@@H]2Cc3[nH]ncc3C[C@H]21
active: [2] 9.44 µM
not listed: [15] | [16] | [17] | [18] | [19] | [20]
inactive: all other assays above

O=C(NC(=O)c1c(F)cccc1F)Nc1cc(Cl)c(F)c(Cl)c1F
not listed: [6] | [9] | [11] | [13] | [19] | [20]
inactive: all other assays above

CCCC(C)C1(CC)C(=O)N=C(S)NC1=O (configuration not stated)
not listed: [4] | [11] | [13] | [15] | [16] | [20]
inactive: all other assays above

C[N+]1(C)CCCCC1
not listed: [4] | [5] | [10] | [11] | [13] | [14]
inactive: all other assays above

Cc1ccc(Cl)c(O)c1
not listed: [4] | [11] | [13] | [18] | [19] | [20]
inactive: all other assays above

COc1cc(CC(C)N)cc(OC)c1OC (configuration not stated)
not listed: [4] | [6] | [9] | [11] | [13] | [15] | [17] | [18]
inactive: all other assays above

CCNc1nc(NCC)nc(SC)n1
not listed: [5] | [6] | [11] | [13] | [15] | [16] | [19] | [20]
inactive: all other assays above

CC(Cl)(Cl)Cl
not listed: [4] | [11] | [13] | [19]
inactive: all other assays above

CN(CCO)CCO
not listed: [4] | [6] | [12] | [13] | [19]
inactive: all other assays above

CCOP(=O)(CN(CCO)CCO)OCC
not listed: [4] | [6] | [7] | [9] | [11] | [13]
inactive: all other assays above

O=C/C=C/c1ccco1
not listed: [4] | [9] | [11] | [13] | [17] | [18] | [20]
inactive: all other assays above

CC(=O)CN(CC(C)=O)N=O
not listed: [4] | [6] | [11] | [13] | [17] | [18]
inactive: all other assays above

OCC(Cl)CCl (configuration not stated)
not listed: [4] | [8] | [9] | [11] | [13] | [14]
inactive: all other assays above

Clc1ccc(C(Cl)(Cl)Cl)cn1
active: [2] 48.6 µM
not listed: [4] | [7] | [9] | [11] | [18] | [19]
inactive: all other assays above

COc1ccc2c(C(=O)c3ccc(Cl)cc3)c(C)n(CC(=O)O)c2c1
active: [2] 33.5 µM
not listed: [5] | [10] | [12] | [17] | [18] | [20]
inactive: all other assays above

CCCCCCCC(=O)Cl
not listed: [4] | [11] | [13] | [17] | [18]
inactive: all other assays above

[O-][Br+2]([O-])O
not listed: [4] | [6] | [9] | [11] | [13]
inactive: all other assays above

NC(=O)OCCCc1ccccc1
not listed: [4] | [11] | [13] | [15] | [16] | [17] | [18] | [19]
inactive: all other assays above

CC(C)(C)c1cc(O)ccc1O
inactive: [1] | [3] | [4] | [5] | [8] | [9] | [15] | [11] | [12]
active: [2] 26.6 µM [middle of 4 runs] | [16] 54.9 µM

CC(C)C(C)(N)C#N (configuration not stated)
not listed: [4] | [16] | [18] | [20]
inactive: all other assays above

O=C(O)C(F)(F)C(F)(F)C(F)(F)C(F)(F)C(F)(F)C(F)(F)F
not listed: [5] | [6] | [11] | [15] | [20]
inactive: all other assays above
